# From PubChem
# The entries come from a sample that favours hits as a whole.
# FECH inh = inhibitors of human ferrochelatase, primary screen, biochemical, purified FECH, Ni-mesoporphyrin absorbance; actives 3.3% (n = 20,000); Ni-mesoporphyrin absorbance 550 nm; calls only at 10 µM (by protocol); Ferrochelatase, mitochondrial (Homo sapiens), P22830;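 active means enzyme reaction rate more than 3 SD below the solvent-only control wells on the same plate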;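 further: lower slope than DMSO wells means FECH inhibition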
# Target sequence (P22830 whole entry, looked up): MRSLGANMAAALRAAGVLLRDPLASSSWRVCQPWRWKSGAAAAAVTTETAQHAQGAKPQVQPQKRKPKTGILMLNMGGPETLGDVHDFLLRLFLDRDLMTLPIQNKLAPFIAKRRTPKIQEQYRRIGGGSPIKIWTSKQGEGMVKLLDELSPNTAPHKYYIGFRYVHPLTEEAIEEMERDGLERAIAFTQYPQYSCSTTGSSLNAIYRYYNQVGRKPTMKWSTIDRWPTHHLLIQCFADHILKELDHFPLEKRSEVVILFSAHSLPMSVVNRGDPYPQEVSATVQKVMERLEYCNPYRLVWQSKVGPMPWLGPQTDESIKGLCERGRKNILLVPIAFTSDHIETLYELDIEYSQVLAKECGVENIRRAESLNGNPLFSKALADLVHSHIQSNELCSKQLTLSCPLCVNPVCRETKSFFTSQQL
# * hit, by the source's call; i = inactive; + = active, no number.
SMILES,FECH inh
CCN(Cc1ccncc1)C(=O)C1CCCN1C(=O)C1CCCCC1 (stereo not given),i
COc1ccc(S(=O)(=O)N2CCC(n3c(C(F)(F)F)nc4cccnc43)CC2)cc1OC,+
CCN(CC)c1ncc(NS(=O)(=O)c2cccc(F)c2)cc1C(=O)O,i
COc1ccc(C)cc1NC(=O)CN1C(=O)CC(c2ccc(Br)s2)=Nc2ccccc21,i
O=C(Nc1nc2n(n1)C(c1c(F)cccc1Cl)C=C(c1ccccc1)N2)c1ccco1 (stereo not given),i
CCCc1cc(Sc2ccc(NC(=O)Nc3ccc(Br)c(C)c3)cc2)n2ncnc2n1,i
O=C(CN1CCCN(Cc2ccccc2)S1(=O)=O)NCc1ccc(Cl)cc1,i
O=C(CCCN1C(=O)c2cccnc2Sc2ccccc21)Nc1cc(-c2cccc(Cl)c2)no1,i
CC(C)NC(Cn1ccnc1)c1ccccc1 (stereo not given),i
CN1CCNC(=O)C12CCN(C(=O)CN1CCCCCCC1)CC2,i
O=C(c1ccsc1)N1CCC(N2CCCC(C(=O)N3CCCC3)C2)CC1 (stereo not given),i
Cc1ccc(N2C(=O)CCS2(=O)=O)cc1S(=O)(=O)N1CCN(c2ccc(F)cc2)CC1,+
O=C(NC1CCCCNC1=O)c1nc[nH]c1C(=O)NCc1ccccn1 (stereo not given),i
COc1ccc(C2C=C(c3ccccc3)Nc3nc(NC(=O)c4ccc(Cl)cc4)nn32)cc1 (stereo not given),i
Cc1ccsc1CCNC(=O)C1CCCN1c1nnc(N2CCCC2=O)s1 (stereo not given),i
Cc1occc1C(=O)Nc1ccccc1C(=O)N1C[C@H](N(C)C)C[C@H]1CO,i
CCc1c(C)nc2ncnn2c1Sc1ccc(NC(=O)c2cccs2)cc1,i
CCCN(CCC)c1ncc(NS(=O)(=O)c2ccc(CC)cc2)cc1C(=O)O,i
O=C(NC1CC1)C1CCCN(C2CCN(C(=O)c3cccc4nccnc34)CC2)C1 (stereo not given),i
O=S(=O)(NCc1nc2cccnc2n1Cc1ccc(F)cc1)c1cccc(Cl)c1,i
O=C1OCCCN1CCn1cnc(-c2ccccc2)c1-c1cccnc1,i
C=CCNC(=O)COc1nc(CC)nc2onc(-c3ccc(F)cc3)c12,i
Cc1ccccc1-c1noc(C2CCN(C(=O)C(NC(=O)c3ccco3)C(C)C)CC2)n1 (stereo not given),i
CCN(C)C(=O)c1cc(-c2cnn(C(C)(C)C)c2)nc2c(C)cccc12,i
Cc1ccc(S(=O)(=O)NCCn2c(-c3ccccc3)nc3cccnc32)cc1C,i
SMILES,FECH inh
Cc1nc2sccn2c1C(=O)NCCc1csc(-c2cccnc2)n1,i
O=C(CCN1CCN(CCc2ccncc2)CC1)NC1CCCCCC1,i
COc1cccc(OC)c1-c1ccc2nc(CO)[nH]c2c1,+
CCc1c(C)nc2ncnn2c1Sc1ccccc1NC(=O)c1ccccc1C,i
Cc1ccc(Cn2c(CNC(=O)c3cccnc3)nc3cccnc32)cc1,+
O=S(=O)(c1ccc(F)cc1)N1CCC(n2c(-c3ccccc3)nc3cccnc32)CC1,i
Cc1cccc(C)c1NCc1cc(=O)n2[nH]c(NCc3ccc(F)cc3)nc2n1,i
CCn1nc(CC(C)C)cc1C(=O)N1CCc2[nH]nc(-c3ccccc3)c2C1,i
Cc1cccc(C)c1NC(=O)CSCc1nc(-c2ccccc2)no1,i
CCCc1cc(Sc2ccc(NC(=O)Nc3cccc(OC)c3)cc2)n2ncnc2n1,+
COC(=O)c1[nH]nc2c1C(c1oc3ccc(C)cc3c1C)CC(=O)N2 (stereo not given),i
O=C(NCc1ccccn1)c1nc[nH]c1C(=O)NCc1cccnc1,+
CC(C)n1cnc2nc(CSc3ccccc3NC(=O)c3cccc(F)c3)cc(=O)n21,+
COc1ccc(C)cc1Nc1cc(-c2cccc(C)c2)nc(C)n1,i
O=c1cc(CN2CCCC2)nc2nc(NCc3ccc(Cl)cc3)[nH]n12,i
CCN1C(SCC(=O)Nc2cc(C)ccc2OC)=NS(=O)(=O)c2ccccc21,+
O=c1cc(CN2CCOCC2)nc2nc(NCc3ccc(Cl)cc3)[nH]n12,i
CCCc1c(C)nc2ncnn2c1Sc1ccccc1NC(=O)c1ccc(F)cc1,i
Cc1ccc2c(c1)CC(C(=O)N1CCCn3cncc3C1)N2 (stereo not given),i
CN(CC(=O)NCc1ccc2[nH]c3c(c2c1)CCCC3)C1CCS(=O)(=O)C1 (stereo not given),i
CCN(CCN(C)C)c1ncc(NS(=O)(=O)c2ccc3c(c2)CCCC3)cc1C(=O)O,i
Cc1ccc(S(=O)(=O)Nc2nc3n(n2)C(c2c(F)cccc2Cl)C=C(c2ccccc2)N3)cc1 (stereo not given),+
Cc1cc(C)c(CN2CCC3(CCNC(=O)CC3)CC2)c(C)c1,+
CC(=O)c1cccc(-c2cccc(C)n2)c1,i
COCCCN(CCC(=O)N1CCNCC1)C(=O)c1cccc(NC(C)=O)c1,i
Cc1ccc(C2=CC(c3ccccc3Cl)n3nc(NS(=O)(=O)c4ccc(C)cc4)nc3N2)cc1 (stereo not given),i
COc1ccccc1NC(=O)Nc1nc(CC(=O)Nc2ccc(Cl)cc2)cs1,i
Cc1ccc(-c2cc(Nc3c(C)n(C)n(-c4ccccc4)c3=O)nc(C)n2)cc1,i
